The panel holds about 83,000 compounds, 20% with a hit somewhere; the sample as a whole holds those more often.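 Method: cells in 96-well plates; compound added at one concentration; 48 h incubation; percent growth measured; values under 10 scored active.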 A number with no mark means an inactive call. Active and inactive are the calls of the source.
Tests used:
Assay in all cases: NCI-60 one-dose screen, 48 h (100 = growth as untreated, 0 = no growth, -100 = all killed)
Conditions in all cases: 10 µM unless noted
DU-145 prostate = system: DU-145 prostate
K-562 leukemia = system: K-562 leukemia
MALME-3M melanoma = system: MALME-3M melanoma
MDA-MB-231 breast = system: MDA-MB-231 breast
RXF 393 renal = system: RXF 393 renal
SF-268 CNS = system: SF-268 CNS
SF-295 CNS = system: SF-295 CNS
SF-539 CNS = system: SF-539 CNS
UACC-257 melanoma = system: UACC-257 melanoma
M14 melanoma = system: M14 melanoma

Row | SMILES | growth (DU-145 prostate) | growth (K-562 leukemia) | growth (MALME-3M melanoma) | growth (MDA-MB-231 breast) | growth (RXF 393 renal) | growth (SF-268 CNS) | growth (SF-295 CNS) | growth (SF-539 CNS) | growth (UACC-257 melanoma) | growth (M14 melanoma)
1 | CCC(CC)COC(=O)c1ccc(O)c(O)c1 | 73.4% | 102% | 54.8% | 48.9% | 65.7% | 57.8% | 90.1% | 34% | 86.4% | 86.1%
2 | Cn1c2ccccc2c2nnc(N/N=C/c3ccccn3)nc21 | 13.7% | 10.2% | -34.1% (active) | 56.2% |  | 6.74% (active) | -25.3% (active) | -35.9% (active) | 7.22% (active) | -42.1% (active)
3 | CN(C)c1ccc(/C=N/N=C(\C#N)[S][Sn]([Cl])([c]2ccccc2)[c]2ccccc2)cc1 | 5.62% (active) | 3.13% (active) | -50.8% (active) | -12.7% (active) | -86.3% (active) | 42.9% | 107% | -16.3% (active) | 21.3% | 4.46% (active)
4 | CN(C)c1ccc(N=Nc2cccc3ccccc23)cc1 | 107% | 117% | 101% | 80.1% | 98.9% | 95.1% | 91.5% | 97.1% | 96.3% | 80.5%
5 | O=C1NC(=O)/C(=C/C=C/c2ccccc2)S1 | 50.3% | 31.1% | 60.2% | 82.5% | 66.3% | 31.8% | 14.3% | -6.41% (active) | 45.1% | 12.3%

Source: PubChem BioAssay (NCI)
